Data: publication PMC4336329 (PLoS ONE, 2015)
The whole screen tested about 310,000 compounds, of which about 14,000 (4.5%) showed an effect of 50% or more. Effects have a minus sign here. The sample holds strong results, similar compounds and a random draw of the others, so the mix is not that of the screen.

biological target: human ether-à-go-go-related gene (hERG) potassium channel (human, UniProt Q12809); experiment: primary screen, population patch clamp on CHO cells stably expressing hERG; higher = less effect of the substance
Sequence (Q12809 whole entry, looked up): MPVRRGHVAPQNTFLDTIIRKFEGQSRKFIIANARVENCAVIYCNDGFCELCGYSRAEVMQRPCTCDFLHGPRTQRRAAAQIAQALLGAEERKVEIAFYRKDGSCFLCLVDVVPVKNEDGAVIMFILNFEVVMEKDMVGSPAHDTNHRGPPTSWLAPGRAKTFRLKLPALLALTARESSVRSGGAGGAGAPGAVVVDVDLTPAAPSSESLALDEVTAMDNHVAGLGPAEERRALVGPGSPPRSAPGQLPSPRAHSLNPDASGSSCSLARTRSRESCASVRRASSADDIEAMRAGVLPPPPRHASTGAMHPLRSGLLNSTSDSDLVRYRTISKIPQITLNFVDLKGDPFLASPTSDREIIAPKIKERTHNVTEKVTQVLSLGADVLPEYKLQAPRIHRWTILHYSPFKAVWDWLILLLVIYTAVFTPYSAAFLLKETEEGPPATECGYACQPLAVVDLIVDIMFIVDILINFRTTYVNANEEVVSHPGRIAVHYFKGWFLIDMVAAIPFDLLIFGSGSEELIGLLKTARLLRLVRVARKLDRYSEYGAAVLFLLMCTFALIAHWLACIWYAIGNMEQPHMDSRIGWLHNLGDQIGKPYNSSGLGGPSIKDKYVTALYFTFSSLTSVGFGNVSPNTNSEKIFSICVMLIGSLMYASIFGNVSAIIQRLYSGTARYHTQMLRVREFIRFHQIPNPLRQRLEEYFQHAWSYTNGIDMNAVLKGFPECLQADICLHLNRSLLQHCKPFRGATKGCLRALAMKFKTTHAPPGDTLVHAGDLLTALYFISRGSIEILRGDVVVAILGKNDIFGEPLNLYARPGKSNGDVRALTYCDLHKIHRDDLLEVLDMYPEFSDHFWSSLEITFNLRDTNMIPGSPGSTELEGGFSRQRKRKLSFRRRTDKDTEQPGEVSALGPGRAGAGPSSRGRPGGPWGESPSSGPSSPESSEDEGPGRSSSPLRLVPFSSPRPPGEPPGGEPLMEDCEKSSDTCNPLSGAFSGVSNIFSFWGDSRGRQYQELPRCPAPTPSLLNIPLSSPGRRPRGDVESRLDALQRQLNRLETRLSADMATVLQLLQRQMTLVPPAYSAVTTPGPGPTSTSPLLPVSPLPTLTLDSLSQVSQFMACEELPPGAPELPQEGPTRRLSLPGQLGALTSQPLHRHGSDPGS
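Note: peak tail current of the secondary pulse compared with the same well before compound.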

| Structure (SMILES) | hERG current change (%, negative = inhibition) at 10uM [%] |
| --- | --- |
| O=c1c2ccccc2nc(SCc2ccccc2)n1Cc1ccco1 | 1.3 |
| COc1ccc(OCC(O)CN2CCCCCC2)cc1 (stereo not drawn) | 9.18 |
| Cc1nc2ccc(Cl)cc2c(=O)n1-c1cccc(Cl)c1 | 3.78 |
| CC(C)c1ccc(NC(=O)CSc2nc(=O)n(CCCN3CCOCC3)c3c2CCC3)cc1 | -51.3 |
| C=CCN1C(=O)NC(c2ccccc2)(C(F)(F)F)S/C1=C(\C#N)c1nnc(N2CCOCC2)n1-c1ccccc1 (stereo not drawn) | -19.4 |
| CCCc1ccc(OCC(=O)Nc2cc(S(=O)(=O)CC)ccc2O)cc1 | -58.1 |
| CCc1ccc(N2CC(C(=O)OCC(=O)Nc3ccc([N+](=O)[O-])cc3)CC2=O)cc1 (stereo not drawn) | -36.9 |
| O=C(Nc1ccc(S(=O)(=O)N2CCCC2)cc1)C1CCCN1C(=O)c1cccs1 (stereo not drawn) | 0.837 |
| Cc1cc(C)cc(COc2ccc3c(C)c(CC(=O)O)c(=O)oc3c2C)c1 | -41.4 |
| Cc1nnc(NC(=O)CN2CCN(Cc3ccc(F)cc3Cl)CC2)s1 | 8.45 |
| O=[N+]([O-])c1ccc(Cl)cc1CNc1ccc(F)c(F)c1 | 0.95 |
| CC1(c2ccccc2)NC(=O)N(CC(=O)Nc2nc(-c3ccccn3)cs2)C1=O (stereo not drawn) | 0.219 |
| Cc1ccc(/C(O)=C2/C(=O)C(=O)N(Cc3ccco3)C2c2cccs2)cc1 (stereo not drawn) | -8.53 |
| O=C(O)CCCCCCCCc1cn(CCc2c[nH]c3ccccc23)nn1 | 4.49 |
| COc1ccccc1/C=N/NC(=O)c1cccc(OC(F)(F)C(F)F)c1 | -9.51 |
| COc1ccc(N2CCN(C(=O)CCc3nnc4ccc(N5CCOCC5)nn34)CC2)cc1 | -5.83 |
| Cc1cc(OCC(=O)N2CCOCC2)c(C(C)C)cc1Cl | -4.17 |
| c1ccc(Cn2c(CN3CCCC3)nc3ccccc32)cc1 | -64.6 |
| CCOc1ccc(C(=O)NC(=S)Nc2ccccc2N2CCC(C)CC2)cc1[N+](=O)[O-] | 5.75 |
| Cl.Oc1cccc(C(O)CNCc2ccc(OCc3ccc(Cl)cc3Cl)cc2)c1 (stereo not drawn) | 7.89 |
| CCn1nc(C)c(CN2CCC(n3nccc3NC(=O)Cc3ccccc3)CC2)c1C | 6.57 |
| Cc1ccccc1NC(=O)c1cccc(S(=O)(=O)Oc2ccc([N+](=O)[O-])cc2)c1 | -24.5 |

| Structure (SMILES) | hERG current change (%, negative = inhibition) at 10uM [%] |
| --- | --- |
| COc1ccccc1C(=O)C1CCCN(C(=O)Nc2ccccc2F)C1 (stereo not drawn) | 37.3 |
| N#CCc1ccc(NC(=O)CSc2nnc(C3CC3)n2C2CC2)cc1 | 9.18 |
| CCCCN(CC)Cc1c(C)[nH]c2ccccc2c1=O | -20.7 |
| Cc1ccc(NC(=O)C2CCCN2C(=O)c2cccs2)c(C)c1 (stereo not drawn) | 12.7 |
| CCNCCC(CCC(C)C)c1ccc2c(c1)OCO2 (stereo not drawn) | -72 |
| Cc1ccc(CN2CCN(Cc3cccc(-n4cccn4)c3)CC2CCO)cc1 (stereo not drawn) | -74.5 |
| CC(Oc1ccc(F)cc1)C(=O)NN (stereo not drawn) | 18.6 |
| O=C(Nc1cc(C(=O)N2CCOCC2)ccc1N1CCCC1)c1cccs1 | -75.9 |
| COc1ccc(-n2nc(C(=O)NCC(=O)NCCCN3CCOCC3)c3ccccc3c2=O)cc1Cl | -12.6 |
| N#Cc1ccccc1OCC(=O)NCC1(N2CCCCC2)CCCCC1 | -29.4 |
| COCCN(Cc1ccccc1)C(=S)Nc1ccc(Cl)cc1 | 11.1 |
| COc1cc(C(=O)OCCN2CCCCC2)ccc1O.Cl | 3.87 |
| CSCCCN1CC[C@@H](N2CCN(c3ccccc3F)CC2)[C@H](O)C1 | -36.8 |
| COc1ccc(CN(CCC(c2ccccc2)C2CCOC(C)(C)C2)C(C)=O)cc1 (stereo not drawn) | -11.6 |
| O=C(NCC1CCN(Cc2ccccc2F)CC1)Nc1cc(F)ccc1F | -59.9 |
| CCN(CC)c1nc(Nc2ccc([N+](=O)[O-])cc2)nc(N(CC)CC)n1 | 11.1 |
| C/C=C/C=C/C(=O)N1CC2(CC(c3cccc(NC(=O)/C=C/C)c3)=NO2)C[C@@H]1C(N)=O (stereo partly drawn) | 2.75 |
| COc1cccc(CCN2CCC(CNS(=O)(=O)c3cc(-c4cc(C)no4)ccc3OC)CC2)c1 | -74.9 |
| COc1cccc(-c2nn(-c3ccc(C)cc3)cc2C(=O)N2CCN(C3CCS(=O)(=O)C3)CC2)c1 (stereo not drawn) | -57 |
| Cc1cc(C(=O)COC(=O)CC2Sc3ccccc3NC2=O)c(C)n1-c1ccccc1 (stereo not drawn) | 28 |
| COc1cc(NC(=O)c2ccccc2)c(OC)cc1NC(=O)CN1C(=O)NC2(CCCCC2C)C1=O (stereo not drawn) | -49.8 |
| COc1cccc(N2CCN(CC(=O)Nc3ccccc3C(=O)NCc3ccccc3)CC2)c1 | -60.9 |

| Structure (SMILES) | hERG current change (%, negative = inhibition) at 10uM [%] |
| --- | --- |
| CCCOC(=O)c1ccc(Cl)c(NC(=O)c2ccc(-c3ccccc3)cc2)c1 | -5.63 |
| O=C(COc1cc(F)ccc1[N+](=O)[O-])Nc1ccc2c(c1)OCO2 | 1.25 |
| O=c1nc2n(c3ccc([N+](=O)[O-])cc13)CCCCC2 | -15.4 |
| Cc1ccc(N2C(=O)CC(N3CCN(c4ccccn4)CC3)C2=O)cc1 (stereo not drawn) | -6.04 |
| O=C(COC(=O)c1ccccc1NS(=O)(=O)c1cccs1)NCC12CC3CC(CC(C3)C1)C2 | 5.15 |
| COc1ccccc1C1(CCN=Cc2ccc(N(C)C)cc2)CCOC(C)(C)C1 (stereo not drawn) | -2.03 |
| Cc1c(N=Nc2c(O)n(C)c(=O)n(C)c2=O)c(=O)n(-c2ccccc2)n1C | 8.74 |
| Cc1nc(NCCc2ccc(S(N)(=O)=O)cc2)c2c3c(sc2n1)CCC3 | 8.64 |
| Cc1nc(SCC(=O)N2CCOCC2)c2c(C)c(C)sc2n1 | 1.76 |
| O=C(Nc1ccc(Cc2ccncc2)cc1)c1ccc(N2CCOCC2)c([N+](=O)[O-])c1 | -59.1 |
| CCOc1cc(-c2nc3c(C)cccn3c2NCC2CCCO2)ccc1O.CNC.Cl (stereo not drawn) | -43.9 |
| CCOc1ccc(C(=O)N2CCCC(c3nc(-c4ccc(C)o4)no3)C2)cc1 (stereo not drawn) | -60.2 |
| COC(=O)c1cccc(NC(=O)CN2CCN(Cc3ccccc3)CC2)c1 | -16 |
| COc1cc(/C=N/n2nnnc2N)cc(OC)c1OC | -0.774 |
| COc1ccc(C(=O)NC(C)c2ccc(-n3ccnc3)cc2)c(OC)c1 (stereo not drawn) | -53.8 |
| COc1cc(/C=N/O)ccc1Oc1ccc([N+](=O)[O-])cc1[N+](=O)[O-] | -45.9 |
| COCCCC1CCN(Cc2nc(Cc3ccccc3Cl)no2)CC1 | 5.07 |
| O=C1OCCC1Sc1nc2cc(Cl)ccc2n1Cc1ccccc1 (stereo not drawn) | -63.9 |
| COc1cc(Cl)c([C@@H]2C[C@H]3CN(c4ccccc4)C(=O)[C@]34CCCN24)cc1OC | -70.9 |
| COCCn1c(SCC(=O)Nc2cc(C)on2)nnc1-c1ccco1 | -4.67 |
| CCC(C)(C)n1nnnc1C(c1cccnc1)N1CCN(c2cccc(C(F)(F)F)c2)CC1 (stereo not drawn) | -41 |
| Nc1nc(CSCCO)nc(Nc2ccc(F)cc2)n1 | 16.1 |

| Structure (SMILES) | hERG current change (%, negative = inhibition) at 10uM [%] |
| --- | --- |
| COc1ccc(Cl)c2sc(N(CCN(C)C)C(=O)CCS(=O)(=O)c3ccc(C)cc3)nc12.Cl | -7.51 |
| O=C(C(=O)N1CCCC1)c1c[nH]c2ccccc12 | 7.14 |
| CN(C)CCCN=Cc1c(-c2ccccc2)[nH]n(-c2nc3ccccc3s2)c1=O | -71 |
| CSCCC(NS(=O)(=O)c1ccc(C)cc1)C(=O)Nc1ccc(C)cn1 (stereo not drawn) | 2.68 |
| CCOCC(=O)Nc1ccccc1C(=O)N1CCOCC1 | -0.166 |
| Cc1ccc(N2CC(C(=O)N3CCCc4ccccc43)CC2=O)cc1 (stereo not drawn) | -18.8 |
| COc1ccc(-c2c(C(C)=O)c(C)nc3sc4c(=O)[nH]nnc4c23)cc1 | 8.95 |
| CCO[C@H]1OC(C(=O)N2CCCCCCC2)=C[C@@H](c2ccc(C(F)(F)F)cc2)[C@@H]1CCCO | -50.5 |
| COc1ccc2c(c1)c(=O)c(C(=O)c1ccc(Cl)cc1)cn2CC(=O)Nc1ccc(F)cc1 | 12.4 |
| Cc1cccc(-c2nnc(SCC#N)n2Cc2ccccc2)c1 | -66.6 |
| O=C(O)C(=O)O.O=S(=O)(c1ccc(F)cc1)N1CCC(N2CCCCCC2)CC1 | -26.3 |
| N#Cc1cnn2c(-c3cccc(C(F)(F)F)c3)ccnc12 | -52.8 |
| Cc1cc(C)c(OCCN2CCCC2)c(Cl)c1 | -42.1 |
| Cc1oc(-c2ccc(Cl)cc2)nc1CN1CCCC(C(=O)NCCCN2CCOCC2)C1 (stereo not drawn) | -19.4 |
| Cn1nc(-c2ccc(N3CCCCC3)c(NC(=O)c3ccco3)c2)c2ccccc2c1=O | 9.65 |
| COc1cc2c(c3oc(=O)cc(CC(=O)O)c13)CCC(C)(C)O2 | -5.45 |
| Cc1ccc(-n2nnnc2SCC(=O)Nc2cccc(NC(=O)c3ccco3)c2)cc1C | -6.49 |
| Cc1cc(C)nc(NS(=O)(=O)c2ccc(NC(=O)CCN3C(=O)c4ccccc4C3=O)cc2)n1 | 3.74 |
| CC1CCN(CC(O)COc2ccc(F)cc2)CC1 (stereo not drawn) | -37.7 |
| COc1ccc(CN2CCCCC2c2cccnc2)cc1C (stereo not drawn) | 0.438 |
| O=c1cc(Cc2nnc(SCc3ccccc3)n2-c2ccc(Cl)cc2)[nH]c(=O)[nH]1 | 0.593 |
